Test results reported in the supplement of paper PMC6555819.

How the values were obtained:
Assay in all cases: PBM binding z-score (relative to random genomic background probes); higher = stronger binding; sequences stand for … in GC…GCGATTGACAGCGTAGAATGAAGG
[1] = system: FXR:RXRa (NR concentration 270 nM, RXRa partner concentration 90 nM)
Summary of the method: (§1)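 Random background probes are the reference for binding z-scores. These scores derive from regression-normalized fluorescence on custom Agilent 4×180K protein-binding microarrays incubated 1 h with ligand-free nuclear receptor dimers. Binding was detected with antibodies against each partner (one per run).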

[2] = system: LXRa:RXRa (NR concentration 270 nM, RXRa partner concentration 90 nM)
Summary of the method: as §1

[3] = system: LXRa homodimer (NR concentration 270 nM)
Summary of the method: as §1

[4] = system: LXRb:RXRa (NR concentration 270 nM, RXRa partner concentration 90 nM)
Summary of the method: as §1

[5] = system: LXRb homodimer (NR concentration 270 nM)
Summary of the method: as §1

[6] = system: PPARa:RXRa (NR concentration 270 nM, RXRa partner concentration 90 nM)
Summary of the method: as §1

[7] = system: PPARg:RXRa (NR concentration 180 nM, RXRa partner concentration 90 nM)
Summary of the method: as §1

[8] = system: PPARg:RXRa 270nM:90nM, anti-RXR (NR concentration 270 nM, RXRa partner concentration 90 nM)
Summary of the method: as §1

[9] = system: PPARg:RXRa 30nM:10nM, anti-RXR (NR concentration 30 nM, RXRa partner concentration 10 nM)
Summary of the method: as §1

[10] = system: PPARg:RXRa 90nM:30nM, anti-RXR (NR concentration 90 nM, RXRa partner concentration 30 nM)
Summary of the method: as §1

[11] = system: PPARg:RXRa DBDmut IVT, anti-RXR (DBD mutation: RXRa K156A/R161A, NR concentration 270 nM, RXRa partner concentration 90 nM)
Summary of the method: as §1

[12] = system: PPARg:RXRa IVT, anti-PPARg (NR concentration 270 nM, RXRa partner concentration 90 nM)
Summary of the method: as §1

[13] = system: PPARg DBDmut:RXRa IVT, anti-PPARg (DBD mutation: PPARg1 K132A/R137A, NR concentration 270 nM, RXRa partner concentration 90 nM)
Summary of the method: as §1

[14] = system: PPARg DBDmut IVT, anti-PPARg (DBD mutation: PPARg1 K132A/R137A, NR concentration 270 nM)
Summary of the method: as §1

[15] = system: PPARg homodimer (NR concentration 180 nM)
Summary of the method: as §1

[16] = system: PXR:RXRa (NR concentration 270 nM, RXRa partner concentration 90 nM)
Summary of the method: as §1

[17] = system: PXR homodimer (NR concentration 270 nM)
Summary of the method: as §1

[18] = system: RARa:RXR (NR concentration 270 nM, RXRa partner concentration 90 nM)
Summary of the method: as §1

[19] = system: RARa homodimer (NR concentration 270 nM)
Summary of the method: as §1

[20] = system: RARb:RXRa (NR concentration 270 nM, RXRa partner concentration 90 nM)
Summary of the method: as §1

Sequence	PBM binding z-score [1]	PBM binding z-score [2]	PBM binding z-score [3]	PBM binding z-score [4]	PBM binding z-score [5]	PBM binding z-score [6]	PBM binding z-score [7]	PBM binding z-score [8]	PBM binding z-score [9]	PBM binding z-score [10]	PBM binding z-score [11]	PBM binding z-score [12]	PBM binding z-score [13]	PBM binding z-score [14]	PBM binding z-score [15]	PBM binding z-score [16]	PBM binding z-score [17]	PBM binding z-score [18]	PBM binding z-score [19]	PBM binding z-score [20]
ATCTCTACGTAAAGTTCAGTGAAAGATCGATAGA	0.641	1.57	1.36	1.02	1.16	1.36	1.04	2.47	1.02	1.96	-0.332	0.634	1.64	1.55	1.75	1.93	1.97	1.39	1.12	3.02
ACTAGTTGGTCAGCTGAGGACACACACAATTCGG	1.67	-0.161	-0.165	0.0976	0.0569	0.0805	0.997	-0.202	-0.228	-0.243	0.766	1	0.592	0.377	0.0418	1.38	0.241	1.05	0.18	1.52
CAAACTAGATCAAGAGGTCAAAGTCCGCTTCCCG	4.72	5.55	6.71	5.21	1.87	5.77	4.08	4.85	2.67	4.71	2.78	3.67	0.521	0.139	2.25	5.07	1.99	5.22	1.44	4.06
ATCGAAAGGTCGACGAGGGGAGTATACACCGTTT	4.13	3.51	0.159	2.8	1.07	4.15	2.47	2.77	0.952	1.67	0.481	1.64	1.34	0.0319	1.49	2.39	0.488	3.37	0.328	3.74
TTACCAAGGTGAAAGGTCGTTGGTGCACGCCTTG	4.28	3.47	0.325	2.87	-0.67	5.54	8.98	8.05	6.8	8.19	3.18	5.34	0.205	0.977	2.46	4.31	0.449	6.09	-0.639	3.31
TCATATAGGTAAACAGCTGAAAGTCCGTAAGTTA	1.09	0.759	0.185	0.758	-0.215	1.37	0.75	2.36	3.9	3.19	3.93	2.25	1.07	0.733	0.646	0.928	0.555	1.19	0.977	0.471
CCTACTGGCCCAAAAAGGTCATTGATGCCGATAA	3.63	4.47	3.88	4.4	1.04	4.74	1.35	2.89	0.585	1.93	0.453	1.52	-0.0321	-0.749	3.4	4.99	2.07	5.65	2.16	3.99
ATATCTAGGTAACCAAGTTCAGTGAATGCCGAAC	0.636	0.866	0.932	0.565	0.434	2.98	4.48	3.23	1.23	2.32	6.87	6.81	1.28	1.43	1.06	2.01	1.85	0.933	0.953	1.39
GGATCGAGGGCAAAGTTGATAGCATCTGTCGACG	1.65	1.21	-0.00761	0.937	-0.138	4.37	7.25	7.18	5.86	8.27	3.8	4.54	0.527	1.19	1.75	1.34	0.172	1.65	-0.00886	2.61
CGTCCAAGGTCATAGGAGGTCAGAGAAGACAGAT	8	7.71	5.01	6.38	0.877	6.27	6.35	6.19	2.71	5.09	3.19	4.81	1.6	0.958	3.89	6.83	4.38	6.6	1.92	5.51
TGAATGAGGTTATAAGATCAGGGGACGTTGCAAA	1.42	1.51	-0.106	1.61	0.309	2.73	1.65	1.96	0.887	1.28	1.5	1.82	0.706	0.291	0.361	0.901	0.3	1.58	0.169	1.43
TCTATTAGTTGATTTGGGCAACCGAAACAGCGGA	0.267	0.602	0.223	0.863	1.2	0.657	-0.145	1.83	3.74	3.01	2.03	0.616	1.09	1.16	0.506	0.543	0.421	0.432	0.567	0.368
ACTATTAGTTGAGACGAGGGCAACCGGTAGGTTG	0.623	0.318	0.134	0.06	-0.0535	0.319	0.685	-0.0601	-0.0682	0.00323	0.0734	0.502	0.336	-0.0704	-0.0372	1.47	0.373	0.84	0.204	1.4
ACTAGCAGGCCAAGTTTGGGTCACTCCAACAAAG	0.154	0.00504	-0.19	0.664	-0.49	1.18	-0.0331	-0.0928	-0.803	-0.387	0.7	1.34	-0.265	-0.469	0.235	0.603	-0.498	1.4	-0.0686	1.74
CCTCGGAGTACAGAAGGTCAGAGCTGTCCGCTTT	1.75	3.22	1.46	1.54	-0.164	2.02	-0.0233	0.921	-0.606	0.4	0.368	-0.113	-0.995	-1.23	1.8	1.83	0.165	2.18	0.283	2.69
GGAACGAGGGCAAAGTTGCTAGCATCTGTCGACG	0.659	0.547	-0.512	0.42	-0.761	2.65	3.83	5.03	2.76	5.06	3.98	3.83	0.283	0.105	0.354	0.708	-0.31	0.566	-1.12	2.38
CCTTACGGGTCACTCGAGGTTATAGCATCGGAGT	5.2	7.76	3.19	5.72	-0.178	5.01	4.03	4.33	1.41	3.01	2.22	3.7	0.422	0.0524	1.69	5.71	0.375	3.69	0.443	3.91
CCTACTGGGCCACGAAAGGTTATTGATTCAGTGA	0.471	1.28	0.5	1.1	-0.501	2.58	2.37	2.81	0.563	1.69	5.07	5.34	0.351	-0.129	0.506	1.43	0.179	1.78	0.179	1.39
TCTCGGAGGACACGAAGGTTAGAGCTTTCCAGAG	0.31	-0.0717	-0.684	-0.246	-1.26	0.397	-0.0287	1	2.15	1.58	0.921	0.171	-0.626	-1.17	-0.693	0.0364	-0.704	0.0543	-1.13	1.88
TGTAGTTGGTCAAAGGTCACACACTCGAAATGCG	5.82	5.9	3.8	5.42	1.98	6.69	11	9.78	10.1	11.7	1.7	6.41	2.33	2.58	5.57	6.06	1.72	7.38	3.74	4.86
CTACCAAGGTGAACGAGGTCGTTGATTACTATTC	1.79	1.81	0.142	2.09	-0.207	2.82	1.45	1.48	0.4	0.896	2.17	2.89	0.126	-0.713	0.838	3.54	2.67	2.7	0.278	2.3
ATATCTAGGTTACATCCGGGTCATTCAGGCTATG	2.52	4.41	1.93	3.04	1.64	4.41	6	5.11	2.4	4.09	7.39	7.41	3.31	3.16	2.49	3.62	3.73	3.4	1.99	2.63
CTCGAAAGGTCGATTGAGGTGAGTATACGGATAA	4.35	3.38	-0.0633	2.93	0.38	4.12	1.66	2.47	0.642	1.43	0.741	1.76	-0.148	0.11	0.805	4.35	0.0799	3.05	0.109	3.67
AACTCTAGGTAAAGTTCAGTGAAAGATCGATAGA	0.741	1.51	1.46	1.06	0.134	2.44	3.7	4.77	2.77	4.53	2.44	2.21	0.224	0.266	0.953	1.71	1.53	1.14	0.544	2.73
TTACCAAGGTGCAAGGTCGTTGATGCACGCCTTG	0.786	1.16	0.129	0.668	-0.474	2.06	2.28	3.87	1.91	3.42	-0.0401	1.05	-0.472	-0.179	0.87	1.16	0.648	1.13	-0.653	1.22
TCTGCTAGGTCAACGATGGTCGGCTAATCTGCTA	3.06	2.14	-0.28	1.11	-0.00978	2.9	2.1	3.01	1.81	2.42	4.31	4.05	0.027	-0.0502	0.168	1.22	-0.84	2.02	-1.21	3.97
CAAACTAGGTCAAGACGTCAAAGTCCGCTTCCCG	3.84	2.6	0.426	1.79	0.329	4.81	7.43	6.72	4.47	6.25	7.92	8.15	1.87	1.07	1.86	1.24	-0.0732	2.5	0.685	3.97
TGTCAAAGTTCAAAGGTAAGGTAAGTATCCACAC	7.21	6.56	4.78	4.45	1.75	5.46	8.72	7.6	5.24	7.45	0.662	4.2	2.56	2.04	6.17	5.8	5.17	6.32	2.15	5.2
